# Measured values from PubChem BioAssay (NCI).
# Values joined by “and” are separate entries in the source; they are usually repeats but may differ in a detail not shown here. Equal values may be shown once. The panel holds about 83,000 compounds, 20% with a hit somewhere; the sample as a whole holds those more often.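 Interpretation: 100, growth as untreated; towards 0, rising growth inhibition; 0, no net growth; 0 to -100, cell death. Compounds scoring below 10 were considered active.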 A number with no mark means an inactive call. Active and inactive are the calls of the source.
# Tested on: MDA-MB-468 breast
# Test: NCI-60 one-dose screen, 48 h (100 = growth as untreated, 0 = no growth, -100 = all killed)
# Details: 10 µM unless noted
row,Structure (SMILES),growth
1,O=C1CCC/C=C\C[C@H]2C=CC(=O)/C2=C/C[C@H](CCc2cccc(C(F)(F)F)c2)O1,-38.3% (active)
2,COc1cccc2c1-c1ccccc1C2=O,39.3%
3,CN(C(=O)c1ccccc1)N(C)C(=O)c1ccccc1,120%
4,CN(C)c1nc(N)c(N=O)c(N)n1,114%
5,COc1ccc2nc3ccccc3c(NCc3ccc(F)cc3)c2c1,-23.9% (active)
6,COc1cc(/C=C/C(=O)N2CCN(C(=O)c3cc(OC)c(OC)c(OC)c3)CC2)ccc1OCCCOc1cc2c(cc1OC)C(=O)N1CCC[C@H]1C=N2,-34.6% (active)
7,CCCCN(CCCC)CCc1c(C)cc(C)c(CCN(CCCC)CCCC)c1O,0.281% (active)
8,O=C(Nc1cccc(-n2cc(-c3ccncc3)c(-c3ccc(Cl)c(O)c3)n2)c1)c1ccc(N2CCOCC2)c(C(F)(F)F)c1,66%
9,CC(=O)O[C@H]1CC[C@@]2(C)C(=CC[C@@H]3[C@@H]2CC[C@]2(C)C(c4cccnc4)=CC[C@@H]32)C1,26.5%
10,O=C(Nc1ccc(I)cc1F)c1cc(Cl)ccc1O,-1.5% (active)
11,C1CCc2onc(-c3noc4c3CCCCC4)c2CC1,108%
12,COc1ccc2nc3cc(Cl)ccc3c(NCCNc3c4ccc(Cl)cc4nc4ccc(OC)cc34)c2c1,-69.8% (active)
13,C[C@H]1[C@H]2C3=CC[C@@H]4[C@@]5(C)C/C(=C/c6ccncc6)C(=O)C(C)(C)[C@@H]5CC[C@@]4(C)[C@]3(C)CC[C@@]2(C(=O)N2CCN(C)CC2)CC[C@@H]1C,41.1%
14,N#Cc1c(-c2ccc(F)cc2)n2c(nc1=O)SC(=O)C2=O,94.5%
15,Cc1ccc(S(=O)(=O)Oc2ccc([N+](=O)[O-])cc2[N+](=O)[O-])cc1,107%
16,COc1cc(Cl)cc(-c2nn(-c3cccc(NC(=O)c4ccc(Cl)c(Cl)c4)c3)cc2-c2ccncc2)c1,54.6%
17,Cn1cnc([N+](=O)[O-])c1Sc1ncn[nH]1,73.5%
18,Cc1ccc(NC(=S)/N=c2/n(-c3ccccc3)nc3n2CCN3C2=NCCN2)cc1,104%
19,COc1ccc2cc(-c3cnc4nonc4n3)ccc2c1,-2.09% (active)
20,CCOC(=O)c1ccc(C(=N)N)cc1,106%

row,Structure (SMILES),growth
1,COc1ccc(CCN2CCC(Nc3nc4ccccc4n3Cc3ccc(F)cc3)CC2)cc1,-84.1% (active)
2,O=C1C2=C(Nc3cc(Cl)ccc3N2)OC1c1c[nH]c2ccc(COc3ccccc3)cc12 (stereo not given),48.2%
3,CCOc1ccc2cc(-c3nn(CC4CCN(C)CC4)c4ncnc(N)c34)ccc2c1,85.6% and 42%
4,COc1cc2c(C#N)n3c(c2cc1OC)C(=O)C(c1ccccc1)Oc1ccccc1-3 (stereo not given),74.5%
5,COc1ccc2[nH]c(=O)c(/C=C/C(=O)/C=C/c3ccc(O)c(OC)c3)cc2c1,-32.1% (active)
6,Cc1cc2c(cc1C)[n+](Cc1ccc3ccccc3c1)cn2Cc1ccc2ccccc2c1,-76.4% (active)
7,COc1cc(Br)c(OC)cc1Br,95.5%
8,CCNCCOc1ccc(/C(=C(/CC)c2ccc(Cl)cc2)c2ccc(OCCCN(C)C)cc2)cc1,-87% (active)
9,Nc1nc(N)c2c(n1)NC(c1ccc3c(c1)OCO3)CC(c1cccc(Nc3ccncc3)c1)=N2 (stereo not given),62.7%
10,CCC#CC[C@H](O)C/C=C1/C(=O)C=C[C@@H]1C/C=C\CCCC(=O)OC,12.4%
11,COc1cc2c(cc1OC)-c1ccc3cc4c(cc3c1N(CCCn1ccnc1)C2)OCO4,-63.7% (active)
12,Cc1ccc(C2CC(c3ccc(Nc4nc(NCCO)nc(NCCO)n4)cc3)=NN2c2ccc(Cl)cc2)cc1 (stereo not given),73.2%
13,Cc1cc2nc(CC(=O)c3cccc([N+](=O)[O-])c3)c(=O)[nH]c2cc1C,85.1%
14,CCCCc1ccc(C(O)(CCN2CC3CCC(CC3)C2)c2ccccc2)cc1 (stereo not given),97.4%
15,COCCOC(=O)c1ccc(C(C)C)cc1,106%
16,O=C1C=C(O)C(=O)C=C1O,115%
17,COC(=O)c1c2c(c(C)[n+]([O-])c1C)C(=O)C=CC2=O,-33% (active)
18,CC(C)C[C@H](NC(=O)/C=C/Cn1ccc2ccccc2c1=O)B(O)O,-6.84% (active)
19,O=C1/C(=C\c2cccn2C(=O)c2ccccc2)c2ccccc2N1c1c(Cl)cccc1Cl,46.8%
20,C[C@@H](CO)[C@@H]1CCC=C2CC[C@]3(C)[C@H](CC[C@@H]4[C@@]5(C)CCCNC(C)(C)[C@@H]5CC[C@]43C)[C@H]21,-15.2% (active)
